Measured potencies and affinities stand elsewhere. Values without a mark were called inactive. The source made the active and inactive calls. The rule behind the calls is not given here.
Assay: A549 cell cytotoxicity, dose response, cytotoxicity control, plate reader, dry powder, set 6 (AID 743312)
Settings: series mostly up to 26 µM; activity change, negative = cytotoxicity: at the top concentration

| Structure (SMILES) | activity change, negative = cytotoxicity [%] | outcome |
| --- | --- | --- |
| Cc1ccc(OCCn2cnc3ccccc32)c(C)c1 | 6.48 | – |
| CC(C)Oc1ccc(OCCn2c(=S)[nH]c3ccccc32)cc1 | -2.95 | – |
| COc1ccccc1OCCn1c(SC)nc2ccccc21 | 4.85 | – |
| COc1cccc(OCCn2cnc3ccccc32)c1 | -10.1 | – |
| Cc1ccccc1OCCn1cnc2ccccc21 | -4.27 | – |
| CCSc1nc2ccccc2n1CCOc1ccccc1 | -4.67 | – |
| Fc1ccc2c(c1)[nH]c(=S)n2CCOc1ccccc1 | – | inactive |
| COCc1nc2ccccc2n1CCOc1ccc(C(C)(C)C)cc1 | -14 | – |
| COc1ccccc1OCCn1c(=S)[nH]c2ccccc21 | 22.9 | – |
| CSc1nc2ccccc2n1CCOc1ccccc1 | -2.73 | – |
| Clc1ccc(OCCn2cnc3ccccc32)c(Cl)c1 | 20.7 | – |
| Cc1ccc(OCCn2cnc3cc(C)c(C)cc32)cc1 | -14.1 | – |
| c1ccc(COc2ccc(OCCn3cnc4ccccc43)cc2)cc1 | -10.8 | – |
| c1ccc2c(c1)ncn2CCOc1ccc2c(c1)CCC2 | -25.2 | – |
| CC(C)Oc1cccc(OCCn2cnc3ccccc32)c1 | 18.7 | – |
| CSc1nc2ccccc2n1CCOc1ccc(C)cc1 | 31.9 | – |
| Cc1cccc(OCCn2c(=S)[nH]c3c(F)cccc32)c1 | – | inactive |
| Cc1ccc2c(c1)[nH]c(=S)n2CCOc1ccccc1 | 14 | – |
| CC(C)Oc1ccc(OCCn2cnc3ccccc32)cc1 | -7.64 | – |
| CCCCc1nc2ccccc2n1CCOc1ccccc1 | 14.4 | – |

Source: PubChem BioAssay AID743312 (Broad Institute, 2014)
